This note sets out measurements from PubChem BioAssay (NCI).

The panel holds about 79,000 compounds, 15% with a hit somewhere; the sample as a whole holds those more often. Unmarked numbers belong to inactive results. Calls of active or inactive are those of the source. No stated cut-off is given here; in the data, active means growth inhibition above about 70%; inactive means the rest.

A short description of assay [1]: NCI Yeast Anticancer Drug Screen. Data for the rad50 strain (AID 155).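 Further: 0% = growth of vehicle-only cultures of the same strain.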 The following applies: S. cerevisiae rad50 strain growth inhibition, stronger effect = higher value. Summed up: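 Cells are treated with compound, grown, and their growth is then scored against vehicle-only cultures of the same repair-deficient yeast strain.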
Assay [2] in a line: NCI Yeast Anticancer Drug Screen. Data for the mec2-1 strain (AID 157). The following applies: S. cerevisiae mec2-1 strain, stronger effect = higher value. Summed up: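 Using mec2-1 yeast: add compound, measure growth, express inhibition versus vehicle-treated cultures.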
Assay [3] in a line: NCI Yeast Anticancer Drug Screen. Data for the sgs1 mgt1 strain (AID 161).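 Further: 0% = growth of cultures given vehicle only.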 As to conditions: S. cerevisiae sgs1 mgt1 strain, stronger effect = higher value. The method in brief:
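Percent growth inhibition was derived by comparing compound-exposed mutant yeast with vehicle-exposed cultures. The strain carries alterations in DNA damage repair.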

The nature of assay [4]: NCI Yeast Anticancer Drug Screen. Data for the cln2 rad14 strain (AID 165).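 Further: 0% = growth equal to vehicle treated cultures.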 As to conditions: S. cerevisiae cln2 rad14 strain, stronger effect = higher value. The method in brief:
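Yeast strain cln2 rad14, bearing defects in cell cycle control and DNA repair, serves as the test system; values reflect growth inhibition compared with vehicle.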

Assay [5] can be described thus: NCI Yeast Anticancer Drug Screen. Data for the bub3 strain (AID 167). As to conditions: S. cerevisiae bub3 mutant strain, stronger effect = higher value. The method in brief:
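Part of a panel of yeast mutants defective in DNA damage repair or cell cycle regulation. Each strain is grown with compound, and inhibition is calculated relative to solvent-treated cultures.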

Assay [6] is described as follows: NCI Yeast Anticancer Drug Screen. Data for the mlh1 rad18 strain (AID 175). The following applies: S. cerevisiae mlh1 rad18 strain growth inhibition, stronger effect = higher value. Summed up: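 Steps: expose repair-defective yeast to compound; measure growth; express inhibition against vehicle-treated controls.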
[7] abbreviates: at 5.0 µM (retest, dose inferred, filed as 0.5).
Where [8] appears, read: at 50.0 µM (retest, dose inferred, filed as 5.0).

For the compound `NS(=O)(=O)c1ccc(NC(=S)/N=C/c2c(O)c3ccccc3[nH]c2=O)cc1`, the growth inhibition was 20% in assay [1] (setting [7]); 55% in assay [1] (setting [8]); 22.4% in assay [1] (at 50.0 µM); 17% in assay [2] (setting [7]); 26% in assay [2] (setting [8]); -0.65% in assay [2] (at 50.0 µM). Also, the growth inhibition is -29% in assay [3] (setting [7]); 0% in assay [3] (setting [8]); 25.4% in assay [3] (at 50.0 µM); 3% in assay [4] (setting [7]); 7% in assay [4] (setting [8]); -4.25% in assay [4] (at 50.0 µM). In addition, the growth inhibition is -10% in assay [5] (setting [7]); -8% in assay [5] (setting [8]); -11.8% in assay [5] (at 50.0 µM); 21% in assay [6] (setting [7]); 30% in assay [6] (setting [8]); 27.4% in assay [6] (at 50.0 µM).
With `CC(=O)NC1CCCCC1c1ccc(C2CCCCC2NC(C)=O)cc1` (stereo not given), the growth inhibition in assay [1] (setting [7]) was -8%; in assay [1] (setting [8]) it was 3%; in assay [1] (at 50.0 µM) it was -11.9%; in assay [2] (setting [7]) it was -8%; in assay [2] (setting [8]), 9%; in assay [2] (at 50.0 µM) it was -9.3%. For the same compound, the growth inhibition was -4% in assay [3] (setting [7]); 19% in assay [3] (setting [8]); 5.3% in assay [3] (at 50.0 µM); -69% in assay [4] (setting [7]); -6% in assay [4] (setting [8]); 66.8% in assay [4] (at 50.0 µM). The growth inhibition was -4% in assay [5] (setting [7]); 1% in assay [5] (setting [8]); -2.45% in assay [5] (at 50.0 µM); 3% in assay [6] (setting [7]); 3% in assay [6] (setting [8]); 1.9% in assay [6] (at 50.0 µM).
As for `Brc1ccc2[nH]c3nc4ccc5ccccc5c4nc3c2c1`, the growth inhibition in assay [1] (setting [7]) is 2%; in assay [1] (setting [8]), 1%; in assay [1] (at 50.0 µM), -2.35%; in assay [2] (setting [7]), 3%; in assay [2] (setting [8]), 1%; in assay [2] (at 50.0 µM) it was 20.8%. Besides, the growth inhibition is 0% in assay [3] (setting [7]); 0% in assay [3] (setting [8]); 7.15% in assay [3] (at 50.0 µM); 6% in assay [4] (setting [7]); -1% in assay [4] (setting [8]); 71% (active) in assay [4] (at 50.0 µM). In addition, the growth inhibition was 6% in assay [5] (setting [7]); 0% in assay [5] (setting [8]); 12.4% in assay [5] (at 50.0 µM); 6% in assay [6] (setting [7]); 2% in assay [6] (setting [8]); -3.25% in assay [6] (at 50.0 µM).
For the compound `N#Cc1ccc(Oc2nc3ccccc3nc2-c2ccccc2)cc1`, the growth inhibition in assay [1] (setting [7]) was 0%; in assay [1] (setting [8]) it was 21%; in assay [1] (at 50.0 µM), 38.2%; in assay [2] (setting [7]), -4%; in assay [2] (setting [8]), 39%; in assay [2] (at 50.0 µM), 22.2%. Also, the growth inhibition in assay [3] (setting [7]) is 12%; in assay [3] (setting [8]), 52%; in assay [3] (at 50.0 µM), 33.9%; in assay [4] (setting [7]), -6%; in assay [4] (setting [8]), 23%; in assay [4] (at 50.0 µM), 62.8%. Moreover, the growth inhibition was 5% in assay [5] (setting [7]); 86% (active) in assay [5] (setting [8]); 27.8% in assay [5] (at 50.0 µM); -4% in assay [6] (setting [7]); 27% in assay [6] (setting [8]); 53.5% in assay [6] (at 50.0 µM).
Turning to `COc1cc(/C=C2/C(=O)N(C(=O)c3ccccc3O)N=C2C)cc(OC)c1OC`, the growth inhibition was -14% in assay [1] (setting [7]); 23% in assay [1] (setting [8]); 64% in assay [1] (at 50.0 µM); 9% in assay [2] (setting [7]); 35% in assay [2] (setting [8]); 16.6% in assay [2] (at 50.0 µM). Further, the growth inhibition in assay [3] (setting [7]) was -8%; in assay [3] (setting [8]) it was 28%; in assay [3] (at 50.0 µM), 36.5%; in assay [4] (setting [7]), -4%; in assay [4] (setting [8]) it was 26%; in assay [4] (at 50.0 µM), 26.4%. Besides, the growth inhibition in assay [5] (setting [7]) is 12%; in assay [5] (setting [8]), 80% (active); in assay [5] (at 50.0 µM) it was 77.1% (active); in assay [6] (setting [7]) it was 20%; in assay [6] (setting [8]), 61%; in assay [6] (at 50.0 µM) it was 39.2%.
Regarding `CCCCCCCC(=O)O[C@H]1[C@H]2[C@@H](CC1(C)C)C(=O)[C@]13O[C@H]1C(=O)[C@]1(CO1)[C@]23C`, the growth inhibition in assay [1] (setting [7]) was 48%; in assay [1] (setting [8]) it was 98% (active); in assay [1] (at 50.0 µM), 91% (active); in assay [2] (setting [7]), 47%; in assay [2] (setting [8]) it was 98% (active); in assay [2] (at 50.0 µM) it was 92.8% (active). For the same compound, the growth inhibition in assay [3] (setting [7]) was 65%; in assay [3] (setting [8]), 98% (active); in assay [3] (at 50.0 µM), 92.7% (active); in assay [4] (setting [7]), 80% (active); in assay [4] (setting [8]), 98% (active); in assay [4] (at 50.0 µM), 90.8% (active). Besides, the growth inhibition in assay [5] (setting [7]) is 83% (active); in assay [5] (setting [8]) it was 97% (active); in assay [5] (at 50.0 µM), 90.4% (active); in assay [6] (setting [7]), 73% (active); in assay [6] (setting [8]) it was 97% (active); in assay [6] (at 50.0 µM), 91.5% (active).
For `O=C(CC(O)(C(F)(F)F)C(F)(F)Cl)CC(O)(C(F)(F)F)C(F)(F)Cl` (stereo not given), the growth inhibition in assay [1] (setting [7]) is 94% (active); in assay [1] (setting [8]), 88% (active); in assay [1] (at 50.0 µM) it was 99.3% (active); in assay [2] (setting [7]), 92% (active); in assay [2] (setting [8]), 99% (active); in assay [2] (at 50.0 µM), 99.4% (active). In addition, the growth inhibition in assay [3] (setting [7]) was 91% (active); in assay [3] (setting [8]) it was 99% (active); in assay [3] (at 50.0 µM), 99.7% (active); in assay [4] (setting [7]), 89% (active); in assay [4] (setting [8]), 99% (active); in assay [4] (at 50.0 µM), 99% (active). Besides, the growth inhibition is 86% (active) in assay [5] (setting [7]); 99% (active) in assay [5] (setting [8]); 99.5% (active) in assay [5] (at 50.0 µM); 94% (active) in assay [6] (setting [7]); 99% (active) in assay [6] (setting [8]); 99.4% (active) in assay [6] (at 50.0 µM).
Consider `CC(=O)C1=C(C)O/C(=C/c2ccc(Cl)cc2)C1=O`, for which the growth inhibition in assay [1] (setting [7]) is 27%; in assay [1] (setting [8]) it was 94% (active); in assay [1] (at 50.0 µM), 49.5%; in assay [2] (setting [7]) it was 28%; in assay [2] (setting [8]), 99% (active); in assay [2] (at 50.0 µM), 32%. Further, the growth inhibition is 34% in assay [3] (setting [7]); 99% (active) in assay [3] (setting [8]); 85.7% (active) in assay [3] (at 50.0 µM); 34% in assay [4] (setting [7]); 90% (active) in assay [4] (setting [8]); 79% (active) in assay [4] (at 50.0 µM). Moreover, the growth inhibition in assay [5] (setting [7]) was 31%; in assay [5] (setting [8]), 99% (active); in assay [5] (at 50.0 µM), 83.2% (active); in assay [6] (setting [7]), 34%; in assay [6] (setting [8]), 98% (active); in assay [6] (at 50.0 µM), 91.8% (active).
As to `CN1C(C)(C)CC(O)(C#N)CC1(C)C`, the growth inhibition in assay [1] (setting [7]) was 4%; in assay [1] (setting [8]), 99% (active); in assay [1] (at 50.0 µM), 98.6% (active); in assay [2] (setting [7]), 2%; in assay [2] (setting [8]), 99% (active); in assay [2] (at 50.0 µM), 99.7% (active). Also, the growth inhibition in assay [3] (setting [7]) is 1%; in assay [3] (setting [8]), 99% (active); in assay [3] (at 50.0 µM) it was 99.3% (active); in assay [4] (setting [7]), -6%; in assay [4] (setting [8]), 97% (active); in assay [4] (at 50.0 µM), 99.2% (active). The growth inhibition is -7% in assay [5] (setting [7]); 99% (active) in assay [5] (setting [8]); 99.5% (active) in assay [5] (at 50.0 µM); 12% in assay [6] (setting [7]); 99% (active) in assay [6] (setting [8]); 99.4% (active) in assay [6] (at 50.0 µM).
With `CC(=O)c1ccc2c(c1)CC1(C2)Cc2ccccc2C1=O` (stereo not given), the growth inhibition was -5% in assay [1] (setting [7]); -16% in assay [1] (setting [8]); -2.15% in assay [1] (at 50.0 µM); -1% in assay [2] (setting [7]); 0% in assay [2] (setting [8]); 1.15% in assay [2] (at 50.0 µM). For the same compound, the growth inhibition in assay [3] (setting [7]) was 11%; in assay [3] (setting [8]) it was 24%; in assay [3] (at 50.0 µM) it was 7.8%; in assay [4] (setting [7]), 2%; in assay [4] (setting [8]), -13%; in assay [4] (at 50.0 µM) it was -10.6%. Besides, the growth inhibition in assay [5] (setting [7]) is 25%; in assay [5] (setting [8]), 84% (active); in assay [5] (at 50.0 µM), 84.3% (active); in assay [6] (setting [7]), -4%; in assay [6] (setting [8]), -9%; in assay [6] (at 50.0 µM), 10%.
